Pf Dd2 growth: Plasmodium falciparum Dd2 growth inhibition. P. falciparum Dd2 growth, SYBR Green, 72 h. Potency, µM (highest dose often 28.9 µM), hits mostly inhibitors. actives 4.3% (n = 120,000). AID 1347417; active means well fitted inhibition curve with a large enough effect; further: nearly all actives have a fitted effect of over 65% in size
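Readout: SYBR Green fluorescence, 485 nm excitation, 535 nm emission, after ~16 h lysis at 37C. Before that, Dd2-infected red cells (2.5% hematocrit) grew 72 h with compound, 29 uM top final concentration.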
Numbers stand for hits; [ ] = another dose, or the depositor's remark. The sample as a whole holds a higher share of hits than the screen did.

Screening CCCNC(=O)C(NC(=O)c1ccc(OC)cc1)C1CCN(C(=O)c2ccccc2C)CC1 (stereo not drawn) returned Pf Dd2 growth inactive.
For CCOc1ccccc1CN(CCc1ccc2c(c1)OCO2)Cc1cc(OC)c(OC)cc1OC the results were Pf Dd2 growth 4µM.
O=C(NCc1cccc(Cl)c1)c1cc2ccc3cccnc3c2[nH]1 was read as Pf Dd2 growth 12.6µM.
Screening CC1CCCCN1C(=O)c1cc(-c2ccc(Br)cc2)on1 (stereo not drawn) returned Pf Dd2 growth inactive.
`CC(C)N1C(=O)[C@@H]2[C@@H](CCN2C(=O)CSCC(=O)O)N(Cc2cccc(F)c2)C1=O` gave Pf Dd2 growth inactive.
Fc1ccc(Nc2nc(-c3ccc(F)cc3)c3c(n2)-c2ccccc2OC3)cc1 was read as Pf Dd2 growth inactive.
COc1ccccc1CN1Cc2cc(NC(=O)Cc3cccs3)ccc2OC(C)C1=O (stereo not drawn) was read as Pf Dd2 growth inactive.
For CS(=O)(=O)NC[C@H]1C[C@@H]2CCN1C[C@@H]2CN1CCc2ccccc2C1 the results were Pf Dd2 growth inactive.
Cn1ccc(C(=O)N2CC(COc3ccccc3)C3(C2)CN(c2ccccc2)C3)n1 (stereo not drawn) was read as Pf Dd2 growth inactive.
For Cc1ccc(N2C(=O)CSC23C(=O)N(CC(=O)NCCc2ccccc2)c2ccccc23)cc1 (stereo not drawn) the results were Pf Dd2 growth inactive.
Screening COC1CCC12CCN(C(=O)c1ccncc1)CC2 (stereo not drawn) returned Pf Dd2 growth inactive.
Screening Cc1cccc(C(=O)N2CCCCCNC(=O)[C@H]3C[C@H](C(=O)N4CCc5ccccc5C4)C[C@H]32)c1 returned Pf Dd2 growth 8.9µM.
Cc1cccnc1C(=O)N1C[C@@H](CO)[C@H](c2ccccn2)C1 was read as Pf Dd2 growth inactive.
Cc1noc(-c2ccc3c(c2)OCO3)c1C(=O)N1CCC(Cc2ccccc2)CC1 was read as Pf Dd2 growth inactive.
Screening O=C(c1cccc(OC(F)(F)F)c1)N1CCN(c2cc(-c3ccc(F)cc3)[nH]n2)CC1 returned Pf Dd2 growth inactive.
`COc1ccc(CCC(=O)Nc2ccc(-c3nnc4n3CCCC4)cc2)cc1` gave Pf Dd2 growth inactive.
Cc1ccc(-c2nc3ccccc3n3c(-c4ccccc4)c4c(=O)n(C)c(=O)n(C)c4c23)cc1 was read as Pf Dd2 growth inactive.
Cc1ccc(S(=O)(=O)NC[C@H]2OC[C@@H](NCC(C)(C)C)[C@@H]2O)cc1 was read as Pf Dd2 growth inactive.
`Cc1ccccc1NC(=O)Cn1c(C)cc2nc3n(c(=O)c21)CCCCC3` gave Pf Dd2 growth inactive.
Cc1ccc(C)c(NC(=O)Cn2c(N3CCN(c4ccccc4)CC3)nc(C)cc2=O)c1 was read as Pf Dd2 growth inactive.
Cc1cc(CN2CCC(n3cc[nH]c3=O)CC2)no1 was read as Pf Dd2 growth inactive.
Screening COc1ccc(C(=O)N2CCN(C(=O)COc3ccccc3)CC2)cc1OC returned Pf Dd2 growth inactive.
`COC(=O)[C@@H]1Cc2ncn(Cc3ccc(Cl)cc3)c2CN1S(=O)(=O)c1cccs1` gave Pf Dd2 growth inactive.
O=C(Cn1ccn2nc(-c3ccccc3)c(CO)c2c1=O)Nc1cc(F)cc(F)c1 was read as Pf Dd2 growth inactive.
CCOc1ccccc1CNC(=O)c1noc(-c2ccc3c(c2)OCO3)n1 was read as Pf Dd2 growth inactive.
Screening O=C(NCc1ccco1)c1cc2n(n1)CC(c1ccc3c(c1)OCO3)OC2 (stereo not drawn) returned Pf Dd2 growth inactive.
For COc1cccc(NC(=O)Cn2c(C)cc3nc4n(c(=O)c32)CCCC4)c1 the results were Pf Dd2 growth inactive.
For Cc1ccc(-c2cc(N3CCCN(C(=O)Cc4cccs4)CC3)n[nH]2)cc1C the results were Pf Dd2 growth inactive.
`COc1cc(OC)c(N(C)C(=O)CSc2c3c(nc4ccc(Cl)cc24)CCCC3)cc1Cl` gave Pf Dd2 growth 11.2µM.
Cc1cnc(CC2CCCN(C(=O)Cc3ccccc3)C2)n1C(C)C (stereo not drawn) was read as Pf Dd2 growth 4.5µM.
`Cc1cc2c(c(=O)n(-c3ccc(F)cc3)c(=O)n2CC(=O)Nc2ccccc2C(F)(F)F)n1C` gave Pf Dd2 growth inactive.
`CCOc1ccc(NC(=O)Cn2c(C)cc3nc4n(c(=O)c32)CCCC4)cc1` gave Pf Dd2 growth inactive.
Cc1ccc([S+](=O)([O-])N(C)Cc2ccc(-c3ccccc3)cc2)cc1 was read as Pf Dd2 growth inactive.
CCSC1=NC2(CCN(C(=O)NC3CCCCC3)CC2)N=C1c1ccc(OC)cc1 was read as Pf Dd2 growth 7.08µM.
CCOc1ccc(CN(CCc2ccc3c(c2)OCO3)Cc2ccc(C)cc2)cc1 was read as Pf Dd2 growth 10µM.
`CN(C(=O)c1ccc(OC2CCN(C(=O)C3CC3)CC2)cc1)C1CCCc2ccccc21` (stereo not drawn) gave Pf Dd2 growth inactive.
`Cc1ccc(S(=O)(=O)C(CNC(=O)Cc2ccc(Cl)cc2)c2cccs2)cc1` (stereo not drawn) gave Pf Dd2 growth inactive.
COc1ccc(OCC(=O)NCC(c2ccc(OC)cc2)N2CCCCC2)cc1 (stereo not drawn) was read as Pf Dd2 growth 8.9µM.
`CC(=O)N1CCC(N2CCN3C(=O)N(Cc4ccccn4)C[C@H]3C2)CC1` gave Pf Dd2 growth inactive.
`Cc1ccc(S(=O)(=O)NC[C@H]2O[C@@H](CC(=O)NCCN3CCOCC3)[C@H](O)[C@@H]2O)cc1` gave Pf Dd2 growth inactive.
For O[C@@H]1C[C@@H](c2nc(Cc3ccccc3)no2)N(Cc2cc3ccccc3o2)C1 the results were Pf Dd2 growth 14µM.
`CN(Cc1ccc(CN2CCCC(O)(CO)C2)o1)S(C)(=O)=O` (stereo not drawn) gave Pf Dd2 growth inactive.
O=C(NC[C@H]1OC[C@@H](NCc2ccccn2)[C@@H]1O)Nc1ccccc1 was read as Pf Dd2 growth inactive.
`COc1ccc([S+](=O)([O-])N2CC3(CCN(CC(=O)O)CC3)c3cc(OC)c(OCC4CCCC4)cc32)cc1` gave Pf Dd2 growth inactive.
COc1ccc2[nH]c(C[C@@H]3C[C@@H](C(C)C)[C@H](CNC(=O)c4cnccn4)C=C3C)nc2n1 was read as Pf Dd2 growth inactive.
`CC1CCCN(C(=O)c2cc3ccc4cccnc4c3[nH]2)C1` (stereo not drawn) gave Pf Dd2 growth inactive.
`COc1cccc(NC(=O)Cn2nc3n(c2=O)CCCCC3)c1` gave Pf Dd2 growth inactive.
`CCc1ccc(NC(=O)COc2cccc(-c3nnc4n3CCCC4)c2)cc1` gave Pf Dd2 growth 5.01µM.
`COc1cc2c(cc1CCc1ccccc1)N(C(=O)CC(C)C)CC21CCN(C(C)=O)CC1` gave Pf Dd2 growth 4µM.
Screening N#Cc1ccc(CN2C3CCC2CN(C(=O)Nc2ccccc2F)C3)cc1 returned Pf Dd2 growth inactive.
COc1ccc(CNC(=O)[C@@H]2Cc3nc[nH]c3CN2C(=O)NC2CCCCC2)cc1 was read as Pf Dd2 growth inactive.
Screening CC(C)=CCn1c(-c2cc(C)oc2C)cn2cc(C(=O)N3CCCC3C)nc2c1=O (stereo not drawn) returned Pf Dd2 growth 8.9µM.
For COc1ccc(S(=O)(=O)N2CCCC(Cc3noc(-c4cccnc4)n3)C2)cc1 (stereo not drawn) the results were Pf Dd2 growth inactive.
Screening Cc1ccc(C2Cn3nnc(C(=O)N4CCC(C(=O)Nc5cc(F)cc(F)c5)CC4)c3CO2)cc1 (stereo not drawn) returned Pf Dd2 growth inactive.
For CC(C)CCN1CC2(Cc3ccccc3NC2=O)C1 the results were Pf Dd2 growth inactive.
Screening N#Cc1ccc(CN2CCC3(CC2)CC(=O)c2ccc(Cl)cc2O3)cc1 returned Pf Dd2 growth 11µM.
Screening CCOC1CCOC2(CCN(C(=O)c3ccco3)CC2)C1 (stereo not drawn) returned Pf Dd2 growth inactive.
For Cn1cc(-c2cnc3[nH]cc(CC(=O)Nc4ccc(N5CCOCC5)cc4)c3c2)cn1 the results were Pf Dd2 growth inactive.
